Results as given in PubChem BioAssay (Tox21).
Inconclusive results are not listed. A number with no mark means an inactive call. Calls come from the whole dose curve; as a rule, active = well fitted inhibition curve with a large enough effect in the signal ratio in the repeat runs, with a control signal flat; inconclusive = weak or mixed curves, or effect the other way; inactive = flat fitted curve, though single readings scatter; the % refers to the signal ratio.

These molecules were tested against D(2) dopamine receptor (Homo sapiens) (UniProt P14416) (assay: Dopamine D2 receptor (DRD2) small molecule antagonists, cell-based qHTS assay (AID 1963595)). Details: HEK293-DRD2 cAMP HTRF antagonist mode; series mostly up to 92.4 µM; activity change, negative = inhibition: at the top concentration.
Chain of D(2) dopamine receptor (Homo sapiens) (P14416 whole entry, looked up): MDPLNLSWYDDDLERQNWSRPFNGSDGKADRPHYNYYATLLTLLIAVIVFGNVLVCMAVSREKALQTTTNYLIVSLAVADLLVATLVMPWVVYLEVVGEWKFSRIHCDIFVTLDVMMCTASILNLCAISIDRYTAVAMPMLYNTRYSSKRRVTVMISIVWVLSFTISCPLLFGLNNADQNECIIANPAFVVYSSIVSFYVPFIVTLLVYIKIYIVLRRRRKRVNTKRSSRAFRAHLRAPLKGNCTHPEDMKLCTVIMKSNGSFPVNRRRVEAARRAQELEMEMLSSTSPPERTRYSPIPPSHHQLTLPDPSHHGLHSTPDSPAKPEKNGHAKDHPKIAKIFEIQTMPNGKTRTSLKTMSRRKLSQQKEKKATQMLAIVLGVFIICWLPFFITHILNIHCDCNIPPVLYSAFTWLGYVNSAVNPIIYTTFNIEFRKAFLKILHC
From the text: National Center for Advancing Translational Sciences [NCATS]
Division of Preclinical Innovation [DPI]
U.S. Environmental Protection Agency [EPA]
National Institutes of Environmental Health Sciences [NIEHS]
National Toxicology Program [NTP]
U.S. Food and Drug Administration [FDA]
DRD2 is the D2 subtype of the dopamine receptor, which is coupled to Gi subtype of G protein-coupled receptor. This G protein-coupled receptor inhibits adenylyl cyclase activity. The DRD2-HEK293 cell line stably expressing D2 dopamine receptor can be used for screening agonists and antagonists of interactions between D2 and its ligands. The Hek293-DRD2 cAMP assay is based on HTRF technology. It measures changes of cAMP accumulation in response to Gi coupled GPCR activation or inhibition.
Tox21 Assay Protocol Summary:
DRD2-Hek293 cells were dispensed at 600 cells/3uL/well in 1536-well white plates using a Multidrop Dispenser. After the assay plates were incubated at a 37 C/5% CO2 incubator for 24 h, 1 uL of Ro20-1724 at final concentration of 0.1 mM was transferred to the assay plate by a Flying Reagent Dispenser. Following Ro20-1724 addition, 23 nL of compound dissolved in DMSO, positive controls or DMSO only was added to the assay plates via Wako pintool station. The assay plates were incubated at room temperature for 10 min. Next, 1 uL of mixture of NKH477 (final concentration at 200 nM) and quinpirole (final concentration at 12 nM) was added into the plates. After the assay plates were incubated at room temperature for an additional 30 min, 2.5 ul/well of cAMP-d2 and 2.5 ul/well of anti-cAMP-cryptate were added respectively into the assay plates using a Flying Reagent Dispenser. The plates were incubated at room temperature for 1 h. The fluorescence intensity in the plates was measured at 340 nm excitation and 665 & 620 nm emission by an Envision plate reader.
% is set by controls: 0 for no effect and ±100 for the full control effect.

Row | SMILES | activity change, negative = inhibition
1 | O=C1OC(O)C(C(Cl)Cl)=C1Cl (stereo not given) | 8.32%
2 | CC1=C(C(=O)OC(C)C)C(c2cccc([N+](=O)[O-])c2)C(C(=O)OC2CN(C(c3ccccc3)c3ccccc3)C2)=C(N)N1 (stereo not given) | 2.44% [at 42.5 µM]
3 | CC(C)(C)N(CCO)CCO | 3.11%
4 | O=C(O)CCNC(=O)c1ccccc1 | -3.86% [at 42.5 µM]
5 | C=CC/C=C/C/C=C/C/C=C/C | -4.38%
6 | C[Si]1(C)N[Si](C)(C)N[Si](C)(C)N1 | -0.165%
7 | O=C=NCc1cccc(CN=C=O)c1 | 2.32% [at 18.9 µM]
8 | Cc1nc2ccc(Cl)cc2[nH]1 | -11.1%
9 | C[Si](C)(CCCN)O[Si](C)(C)CCCN | 1.32%
10 | FC(F)(F)C(F)(F)C(F)(F)C(F)(F)CCI | -0.912% [at 42.5 µM]
11 | CCCCCCCC(=O)OCC | 9.58%
12 | CCc1ccc(O)c(OC)c1 | 0.268%
13 | CCCC(C)C=O (stereo not given) | 6.66%
14 | CC(C)NCCCC1(C(N)=O)c2ccccc2-c2ccccc21 | -0.151% [at 42.5 µM]
15 | CC(C)=NNC(N)=S | 1.51%
16 | CCCCCCCCCC#N | -1.03%
17 | Oc1ccc(Oc2ccccc2)cc1 | -23.8%
18 | CC(C)(O)CCCC1=CCC(C=O)CC1 (stereo not given) | -0.398%
19 | O=C1N(c2ccccc2)c2ccccc2C1(Cc1ccncc1)Cc1ccncc1 | -1.8% [at 42.5 µM]
20 | Cc1oc(=O)oc1COC(=O)[C@@H]1N2C(=O)[C@@H](NC(=O)[C@H](N)c3ccccc3)[C@H]2SC1(C)C | -8.15% [at 42.5 µM]

Row | SMILES | activity change, negative = inhibition
21 | CCN(CC)c1cccc(C)c1 | 5.95%
22 | CCCCC(=O)O[C@]1(C(=O)CO)CC[C@H]2[C@@H]3CCC4=CC(=O)CC[C@]4(C)[C@H]3[C@@H](O)C[C@@]21C | 12.7% [at 42.5 µM]
23 | CCCCCCC(O)CCCCCCCCCCC(=O)OC (stereo not given) | -4.57%
24 | CCCCCCCCCCCCCC(=O)OCC | 2.92%
25 | C=CCOc1c(Br)cc(C(C)(C)c2cc(Br)c(OCC=C)c(Br)c2)cc1Br | 14.4% [at 42.5 µM]
26 | Oc1ccc2c(c1)CCC2 | 3.83%
27 | CC(C)C1OCCN1CCOC(=O)NCCCCCCNC(=O)OCCN1CCOC1C(C)C (stereo not given) | -4.35%
28 | CCN(CC)C(=O)/C(C#N)=C/c1cc(O)c(O)c([N+](=O)[O-])c1 | 16.5% [at 42.5 µM]
29 | BrC/C=C/CBr | 7.87% [at 18.9 µM]
30 | COc1cc(O)cc(O)c1 | 10.8% [at 42.5 µM]
31 | CN1CCC[C@@H]1Cc1c[nH]c2ccc(CCS(=O)(=O)c3ccccc3)cc12 | 8.99% [at 42.5 µM]
32 | CCOC(=O)C(=O)CCc1ccccc1 | -25.9% [at 42.5 µM]
33 | Cc1ccccc1CCO | -1.49%
34 | COc1cc(C(=O)NC2CCCNC2)cc(OC)c1OC (stereo not given) | -0.693% [at 42.5 µM]
35 | C[N+](C)(C)CC(O)CC(=O)[O-] (stereo not given) | 0.227% [at 42.5 µM]
36 | CCOC(=O)[C@H](CCc1ccccc1)N[C@@H](C)C(=O)N(CC(=O)O)C1Cc2ccccc2C1 | -0.932% [at 42.5 µM]
37 | CCC1C(=O)OCC1Cc1cncn1C (stereo not given) | 5.74% [at 42.5 µM]
38 | c1ccc(CCCc2ccccn2)cc1 | 2.19%
39 | CN[C@@H]1[C@H](O)[C@H](NC)[C@H]2O[C@@]3(O)C(=O)C[C@@H](C)O[C@H]3O[C@@H]2[C@H]1O | -4.93% [at 42.5 µM]
40 | O=C(O)c1c(Cl)cccc1Cl | -4.91%
